Measured values: publication PMC5540273 (PLoS ONE, 2017)

Legend:
Conditions in all cases: concentration: 1 μM, replicates: in singlicate; n = 1
[1] = system: T1, MEK5
T1 construct: gene MAP2K5

[2] = system: T2, MEK6
T2 construct: gene MAP2K6

[3] = system: MELK
[4] = system: MERTK
[5] = system: MET
[6] = system: T3, MINK
T3 construct: gene MINK1

[7] = system: MKK7
[8] = system: MKNK1
[9] = system: MKNK2
[10] = system: T4, MLCK
T4 construct: gene MYLK3
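Further: KINOMEscan kinase panel screen.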

SMILES | %Inh [1] [%] | %Inh [2] [%] | %Inh [3] [%] | %Inh [4] [%] | %Inh [5] [%] | %Inh [6] [%] | %Inh [7] [%] | %Inh [8] [%] | %Inh [9] [%] | %Inh [10] [%]
CN(c1ccc(NC(=O)Nc2cc(C(F)(F)F)ccc2F)cc1)c1ccnc(Nc2ccc(S(N)(=O)=O)cc2)n1 [GW809893] | 98.8 | 100 | 12 | 98.2 | 88 | 76 | 2 | 50 | 98.9 | 28
CN1CCN(Cc2cccc(-c3ccc4c(Nc5ccc(Oc6ccccc6)cc5)ccnc4c3)c2)CC1 [GW578342] | 100 | 0 | 16 | 0 | 5 | 9 | 7 | 8 | 51 | 1
O=C(Nc1cccc(-c2nn3ccccc3c2-c2ccnc(Nc3cccc(F)c3)n2)c1)c1c(F)ccc(F)c1Cl [GSK357952] | 88 | 0 | 0 | 51 | 0 | 0 | 0 | 0 | 29 | 0
CCn1c(-c2nonc2N)nc2c(C#CC(C)(C)O)ncc(OCCCCN)c21.O=C(O)C(F)(F)F.O=C(O)C(F)(F)F [GSK507274] | 0 | 0 | 1 | 30 | 0 | 0 | 0 | 0 | 11 | 13
Cc1ccc(C(=O)Nc2ccc(Nc3ccnc4cc(-c5nccs5)ccc34)cc2O)cc1.Cl [GW494702] | 99.9 | 0 | 1 | 24 | 0 | 47 | 0 | 22 | 8 | 12
Cn1cc(-c2[nH]c3cc(NC(=O)[C@H](N)C4CCCCC4)cc4c3c2C=NNC4=O)cn1 | 100 | 3 | 60 | 95.1 | 5 | 96.5 | 0 | 100 | 100 | 84
Cc1ccc(S(=O)(=O)Nc2ccc(Nc3nccc(Nc4cccc5[nH]ncc45)n3)cc2)cc1 [GSK581271] | 69 | 0 | 0 | 9 | 0 | 0 | 0 | 0 | 1 | 0
Oc1cc(Nc2ccnc3cc(I)ccc23)ccc1F [GW552771] | 96.5 | 0 | 0 | 34 | 0 | 55 | 0 | 0 | 14 | 0
O=c1[nH]cc(-c2ccc(N3CCOCC3)cc2)c2sc(-c3cn[nH]c3)cc12 [GSK2276055] | 8 | 29 | 17 | 7 | 0 | 26 | 0 | 0 | 9 | 19
c1ccc(-c2n[nH]cc2Nc2ccnc3ccccc23)nc1 [GW694077] | 31 | 8 | 21 | 0 | 100 | 61 | 0 | 13 | 85 | 2
CC(=O)N1CCN(c2ccc(Nc3nccc(-c4sc(C(C)C)nc4-c4cccc(NS(=O)(=O)c5cccc(Cl)c5)c4)n3)cn2)CC1 [GSK1660437] | 99.8 | 0 | 57 | 44 | 0 | 18 | 0 | 7 | 51 | 0
Cl.Cl.NCC(C(=O)Nc1cc(Br)c(-c2ccnc3[nH]ccc23)s1)c1ccccc1 (centres unmarked) [GSK1269851] | 20 | 0 | 45 | 19 | 0 | 8 | 0 | 13 | 99.1 | 98.7
CC(C)(C)c1ccc2nccc(Nc3cccc(O)c3)c2c1 [GW856795] | 52 | 0 | 1 | 0 | 0 | 0 | 31 | 47 | 23 | 0
O=C(Nc1cccc(-c2nn3ncccc3c2-c2ccnc(Nc3ccccc3)n2)c1)c1c(F)cccc1F [GSK198271] | 99.9 | 59 | 0 | 79 | 43 | 23 | 27 | 11 | 7 | 8
O=C(NC1CCN(c2ccnc(Nc3ccc(F)cc3)n2)C1)c1cc2ccccc2s1 (centres unmarked) [GSK1379716] | 8 | 1 | 0 | 38 | 0 | 0 | 0 | 3 | 7 | 8
COc1cccc(C2=C(Nc3ccc(Cl)c(C(=O)O)c3)C(=O)NC2=O)c1 [SB-390769] | 18 | 0 | 7 | 0 | 8 | 100 | 18 | 4 | 5 | 100

SMILES | %Inh [1] [%] | %Inh [2] [%] | %Inh [3] [%] | %Inh [4] [%] | %Inh [5] [%] | %Inh [6] [%] | %Inh [7] [%] | %Inh [8] [%] | %Inh [9] [%] | %Inh [10] [%]
CCc1ccc(-c2ccc3c(c2)-c2c(cnn2C)S(=O)(=O)N3C)cc1 | 0 | 0 | 0 | 0 | 26 | 0 | 0 | 0 | 0 | 1
COc1ccc(Nc2nccc(NCCNC(=O)c3cc4ccccc4s3)n2)cc1 [GSK1379896] | 33 | 0 | 0 | 24 | 0 | 2 | 0 | 0 | 0 | 0
COc1cccc(NC(=O)NC2CCN(c3ccnc(Nc4cc(OC)c(OC)c(OC)c4)n3)C2)c1 (centres unmarked) [GSK1379763] | 99.9 | 0 | 0 | 15 | 0 | 0 | 0 | 36 | 65 | 0
COc1ccc(-c2coc3ccc(-c4nnc(SCc5ccc(OC)c(C(F)(F)F)c5)o4)cc23)cc1 | 4 | 0 | 20 | 11 | 13 | 26 | 14 | 0 | 1 | 0
Nc1ncnc2c1nc(-c1ccccc1)n2-c1ccccc1 [SKF-97293] | 32 | 27 | 0 | 0 | 10 | 16 | 38 | 0 | 18 | 23
C[C@@H](Oc1cc(-n2cnc3cc(-c4ccnc(NCCS(C)(=O)=O)c4)ccc32)sc1C(N)=O)c1ccccc1Cl [GSK907232] | 56 | 0 | 0 | 90.9 | 36 | 1 | 0 | 0 | 7 | 0
O=C(Nc1n[nH]c2nc(-c3ccc(O)cc3)ccc12)C1CC1 [SB-710363] | 81 | 0 | 46 | 8 | 0 | 72 | 0 | 43 | 54 | 57
CC(C)c1nc(-c2cccc(NS(=O)(=O)c3c(F)cccc3F)c2F)c(-c2ccnc(Nc3ccc(N4CCOCC4)nc3)n2)s1 [GSK2008607] | 99.9 | 59 | 81 | 79 | 85 | 60 | 0 | 12 | 96 | 0
Cc1ccc(C(=O)N2CC[C@@H](O)C2)cc1-n1c(C)cc(OCc2ccc(F)cc2F)c(Br)c1=O | 0 | 0 | 0 | 0 | 0 | 0 | 0 | 0 | 0 | 0
Cl.NC(=O)c1cccc(Nc2nccc(Nc3ccc(Oc4c(Cl)cccc4Cl)c(Cl)c3)n2)c1 [GW659009] | 97.5 | 0 | 0 | 0 | 0 | 90.2 | 17 | 0 | 1 | 0
COc1ccc(CNC(=O)NC2CCN(c3ccnc(Nc4ccc(F)cc4)n3)CC2)cc1 [GSK1379788] | 9 | 0 | 0 | 0 | 0 | 0 | 0 | 2 | 0 | 0
O=C(Nc1cccc(Oc2ccc3nc(NC(=O)C4CC4)cn3n2)c1)c1ccccc1C(F)(F)F | 99.8 | 14 | 15 | 26 | 7 | 2 | 0 | 0 | 0 | 0
Nc1ncc(-c2cccnc2)c2scc(-c3ccc4c(c3)CCN4C(=O)Cc3ccccc3)c12 [GSK683281] | 99.7 | 0 | 100 | 69 | 33 | 41 | 30 | 5 | 15 | 14
O=C(O)C(F)(F)F.O=C(O)C(F)(F)F.O=c1[nH]ccc2nc(N[C@@H]3CCCNC3)nc(Nc3ccc(S(=O)(=O)N4CCOCC4)cc3)c12 [GSK2177277] | 100 | 86 | 100 | 100 | 90.2 | 98.1 | 81 | 7 | 59 | 90.8
C[C@@H]1CC[C@@H](C(=O)Nc2ccccc2)CN1c1cc(-c2ccc3c(N)n[nH]c3c2)nc(N)n1 [GSK2286062] | 4 | 8 | 31 | 39 | 0 | 9 | 0 | 0 | 12 | 16
Clc1ccc(-c2nn3ncccc3c2-c2ccnc(Nc3ccc4c(c3)OCCO4)n2)cc1 [GW829116] | 33 | 20 | 0 | 0 | 0 | 23 | 0 | 0 | 0 | 0
